NALP1 yeast inh – NALP1 inflammasome inhibitors in reconstituted yeast, colorimetric, S. cerevisiae, triplicate retest | S. cerevisiae NALP1/ASC/caspase-1 growth, X-gal OD620, 72 h | inhibition, % at 10 µM | actives 0.61% (n = 280,000); in the data active = inhibition mostly above about 24%, no sharp cut-off; inactive = mostly below about 32%
tim10-1 inh – growth inhibitors of tim10-1 mutant yeast, primary screen, luminescence, uHTS | AID 463190, 2010 | inhibition, % at 20 µM | S. cerevisiae tim10-1 ts strain growth, BacTiter-Glo, 24 h | actives 2.2% (n = 330,000);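 active = inhibition of at least 40%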;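 note: mutant grown at 25 °C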
NALP3 yeast inh – NALP3 inflammasome inhibitors in reconstituted yeast, primary screen, luminescence, uHTS; AID 2825, 2010; actives 0.39% (n = 330,000); inhibition, % at 10 µM; Yeast reconstituted NLRP3/ASC/caspase-1, beta-gal luminescence, 24 h;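 active = inhibition of 50% or more; inactive = inhibition below 50%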
TIM10 inh – growth inhibitors of isogenic TIM10 control yeast, primary screen, counter-screen for tim10-1 yeast inhibitor project, luminescence, uHTS; actives 1.4% (n = 330,000); S. cerevisiae TIM10 strain growth, BacTiter-Glo luminescence, 24 h; AID 463195, 2010; inhibition, % at 10 µM;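 active = inhibition of 40% or more at the single tested concentration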;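 note: wild-type TIM10 isogenic control strain grown at permissive 25 °C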
tim23-1 inh – growth inhibitors of tim23-1 mutant yeast, primary screen, luminescence, uHTS | S. cerevisiae tim23-1 growth, BacTiter-Glo luminescence, 24 h | inhibition, % at 20 µM | actives 1.3% (n = 330,000);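 active = growth inhibition of the mutant yeast at or above 50%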;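 note: temperature-sensitive mutant grown at 25 °C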
V-ATPase pHluor – regulators of yeast V-ATPase proton pumping, primary screen, pHLuorin cytosolic pH fluorescence. S. cerevisiae. response, % at 10 µM. actives 0.37% (n = 350,000). AID 504577, 2011; in the data active = response mostly above about 7.3%, no sharp cut-off; inactive = mostly below about 5.4%; note: actives read high
NALP3 yeast conf – NALP3 inhibitors retested in yeast, confirmation, luminescence, single concentration. inhibition, % at 10 µM. yeast expressing human NALP3. AID 435006, 2010. shares compounds with NALP3 yeast inh. actives 81% (n = 1,300); in the data active = inhibition above about 48%
Casp1-ASC yeast – CASP1-PYCARD signaling inhibition in yeast, confirmatory test, counterassay for NLRP3 inhibitor program, one-dose. shares compounds with NALP3 yeast inh. yeast expressing Caspase-1-ASC, luminescence counter screen. actives 66% (n = 1,000). inhibition, % at 10 µM
NALP3 retest – NALP3 inhibitors in yeast, repeat test, confirmation, luminescence, single concentration, retest; actives 53% (n = 1,000); yeast expressing human NALP3, luminescence read-out; shares compounds with NALP3 yeast inh; inhibition, % at 10 µM
Numbers stand for hits; . = inactive; / = not tested or not shown. Hits are enriched below; roughly 4.2% of the tested compounds scored in any of these assays. Cut-off read from the data, not from the text of the source, unless noted: active = inhibition above about 50%; inactive = the rest.

SMILES	NALP1 yeast inh	tim10-1 inh	NALP3 yeast inh	TIM10 inh	tim23-1 inh	V-ATPase pHluor	NALP3 yeast conf	Casp1-ASC yeast	NALP3 retest
CCCOc1ncnc2c1[nH]c1ccc(C)cc12	.	.	.	.	.	/	/	/	/
COc1ccccc1/C=C/C(=O)NCC(=O)N/N=C(\CCC(=O)O)c1ccccc1	.	.	.	.	.	.	/	/	/
NC(=O)NCc1ccc(F)cc1	.	.	.	.	.	.	/	/	/
O=C(O)CCN1C(=O)/C(=C/c2cn(-c3ccccc3)nc2-c2cccs2)SC1=S	.	.	.	.	.	.	/	/	/
O=C(C[n+]1ccccc1)N/N=C/c1cc(Br)ccc1F	/	.	.	.	.	.	/	/	/
O=S(=O)(NC(=S)c1ccccc1)c1ccc(Cl)cc1	.	.	.	.	.	.	/	/	/
O=c1oc2ccccc2cc1-c1ccc(O)cc1	.	.	52	.	.	.	.	/	/
C=CCn1c(SCC(=O)N2CCN(CCO)CC2)nc2sc3c(c2c1=O)CCC3	.	.	.	.	.	.	/	/	/
CN(C)c1ncnc2sc(-c3ccccc3)cc12	.	.	65	.	.	.	75	.	.
COc1cc(/C=N/NC(=O)Cc2csc(N3CCOCC3)n2)cc(OC)c1O	.	.	.	.	.	.	/	/	/
COc1ccc(C2=NNC(c3cc(Cl)cc4c3OCOC4)C2)c(O)c1 (stereo unspecified)	.	.	.	.	.	/	/	/	/
CCOc1ccc(-n2c(SCc3nc(-c4ccc(C)cc4)no3)nnc2-c2ccncc2)cc1	.	.	.	.	.	.	/	/	/
Cc1cccc(OCCCSc2nc3ccc(C)cc3[nH]2)c1	.	.	50	.	.	.	53	54	.
Cc1cccc(C(=O)Nc2scc(-c3ccc(Br)cc3)c2C(=O)O)c1	/	.	61	.	.	.	61	.	.
CCCCCCCCCCS(=O)(=O)N/N=C/c1ccc(O)cc1	.	.	50	.	.	.	70	.	.
O=C(NC1CC1)c1c(O)c2ccccc2[nH]c1=O	.	.	69	.	.	.	75	.	.
O=C(NC1CC1)C1=C[C@H](C2CCCCC2)C[C@H](OCc2ccc(CO)cc2)O1	.	.	58	.	.	.	60	62	.
CCN(CC)S(=O)(=O)c1ccc(C(=O)Nc2cc(C)cc(C)c2)cc1	.	.	51	.	.	.	52	.	.
COc1ccccc1Cn1c(-c2ccco2)nc2nc3ccccc3nc21	/	.	.	.	.	.	/	/	/
Cc1ccccc1C(=O)N1CCC(C(=O)OCc2nc(N)nc(Nc3ccccc3)n2)CC1	/	.	.	.	.	.	/	/	/
CC(C)OCCCNc1ncnc2c1[nH]c1ccccc12	.	.	.	.	.	.	/	/	/
COc1ccc(C(=O)NC(=S)Nc2cccc3cc(O)ccc23)cc1OC	.	.	.	.	.	.	/	/	/
COc1ccccc1-c1ccc(SCc2ccc(C)cc2)nn1	.	.	54	.	.	.	59	52	55
CCOc1ncnc2c1[nH]c1ccccc12	/	.	61	.	.	.	82	/	/
CC(C)Nc1ncnc2c1cnn2-c1ccccc1	.	.	58	.	.	.	65	.	.
COc1ccc(/C=C/C(=O)c2cc(F)ccc2OC(=O)c2ccccc2OC)cc1OC	.	/	/	/	/	.	/	/	/

Screening data: PubChem BioAssay, several laboratories
